# ST2 IL33 inh: blocks human ST2 binding to IL-33. Q01638. AlphaLISA ST2-Fc/biotin-IL-33 interaction, 1 h. inhibition, % for hits at 17 µM. 2.3% of 78,000 active. AID 1259354; in the data active means inhibition above about 30%
# Target sequence (Q01638 whole entry, looked up): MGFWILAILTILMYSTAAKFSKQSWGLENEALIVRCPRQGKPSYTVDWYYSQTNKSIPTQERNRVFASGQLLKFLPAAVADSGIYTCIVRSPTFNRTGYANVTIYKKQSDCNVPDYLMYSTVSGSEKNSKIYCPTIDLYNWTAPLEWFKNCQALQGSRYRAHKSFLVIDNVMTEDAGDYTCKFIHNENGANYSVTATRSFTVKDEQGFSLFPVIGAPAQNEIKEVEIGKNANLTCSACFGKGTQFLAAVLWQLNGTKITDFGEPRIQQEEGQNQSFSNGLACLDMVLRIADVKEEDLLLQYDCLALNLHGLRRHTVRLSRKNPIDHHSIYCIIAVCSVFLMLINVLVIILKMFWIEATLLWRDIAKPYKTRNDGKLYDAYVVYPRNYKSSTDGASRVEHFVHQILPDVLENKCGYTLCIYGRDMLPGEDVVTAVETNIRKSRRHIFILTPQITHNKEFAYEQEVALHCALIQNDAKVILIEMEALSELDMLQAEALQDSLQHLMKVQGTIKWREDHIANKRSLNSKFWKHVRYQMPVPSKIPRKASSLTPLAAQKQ
# A number is an active result; n = inactive; ! = not active in a repeat. This excerpt belongs to a sample that is enriched for hits.
SMILES,ST2 IL33 inh
Cc1ccc(O)c(N=Cc2cccc([N+](=O)[O-])c2O)c1,n
CC(=O)Nc1ccc(S(=O)(=O)Nc2ccc(C(F)(F)F)cc2[N+](=O)[O-])cc1,n
COCC(=O)NC[C@@H]1C=C(C)[C@H](CC(=O)O)C[C@H]1C(C)C,32%
Cc1ccc2c(c1)c1nc3ccccc3nc1n2CCN1CCOCC1,n
O=C1NC(=Nc2ccc(O)cc2)S/C1=C\c1cccc(O)c1,n
CNc1nc2c(C)cccn2c(=O)c1C=NCCO,83%
Cc1cccc(-c2ccc(C(=O)N3CCCC3)cn2)c1C,n
CCOc1ccc2c(c1)C(=O)c1cc(OCC)ccc1-2,46.0%
c1ccc(COc2ccc(CN3CCOCC3)cc2)cc1,n
COc1ccc(CCNC(=O)CCc2nc(-c3ccccc3F)no2)cc1OC,n
O=C(CN1C(=O)/C(=C\c2cccc(Cl)c2)Sc2ccccc21)NCCCN1CCOCC1,32%
Cc1ccccc1C(=O)N1CCN(c2ccc([N+](=O)[O-])c(N3CCOCC3)c2)CC1,n
COc1cc(Cl)ccc1C(=O)N1C[C@H]2C[C@H](O)[C@H](O)C[C@H]2C1,n
CCCNC(=O)C1CCN(c2ccc(-c3ccc(Br)s3)nn2)CC1,n
CCN1Cc2ccccc2CC1C(=O)N(CCO)Cc1ccco1 (stereo not drawn),n
CCCCCn1c(N)c(C#N)c2nc3ccccc3nc21,n
N#Cc1ccc([N+](=O)[O-])cc1C#N,n
CCOc1ccc(/C=C2\N=C(c3cccc(I)c3)OC2=O)cc1,n
Cc1cccc(C2C3=C(Nc4c2c(=O)n(C)c(=O)n4C)c2ccccc2C3=O)c1 (stereo not drawn),n
CCOC(=O)c1c(NC(=O)CSc2cn(C)c3ccccc23)sc2c1CCCCC2,n
Cc1sc2nc3c(C(=O)N4CCN(C(=O)c5ccco5)CC4)cccn3c(=O)c2c1C,n
COC(=O)c1ccc(C(=O)N=c2sc3cc(C)ccc3n2C)cc1,n
COc1ccc(NCCNc2ccc(OC)cc2)cc1,48%
COc1cc(-c2ncnn2-c2cccc(Cl)c2C)cc(OC)c1OC,33.0%
CCc1ccc(C(=O)c2c[nH]c3ccc(C)cc3c2=O)cc1,n
SMILES,ST2 IL33 inh
O=[N+]([O-])c1cccc(/C=C/c2ccccn2)c1,37%
C=CCN(CC=C)S(=O)(=O)c1cc(Cl)ccc1Cl,n
O=C(CN1CCN(Cc2ccc(Cl)cc2)C1=O)NCC1CCCO1 (stereo not drawn),n
O=C1OC(c2ccc(Cl)cc2Cl)=N/C1=C\c1ccccc1,n
OCC1(Cc2cccc(C(F)(F)F)c2)CCN(Cc2ccnc3ccccc23)CC1,n
CCOc1ccc(N=C(c2cccc([N+](=O)[O-])c2)N2CCOCC2)cc1,n
O=C(N[C@H]1CCN2C(=O)[C@H]3CCCN3C(=O)[C@@H]2C1)c1cccs1,n
O=C(O)C1CCC(CNCc2c(Cl)cccc2Cl)CC1 (stereo not drawn),n
Cc1ccc2nc(SCC(=O)c3ccc4c(c3)OCO4)[nH]c2c1,n
COc1ccc(S(=O)(=O)N=C2C=C(Nc3cccc(C)c3)C(=O)c3ccccc32)cc1,79%
CCC(Sc1nc(C)cc(-c2ccccc2)n1)C(=O)Nc1ccccc1C#N (stereo not drawn),n
COc1ccccc1N1CCN([C@@H]2[C@H](O)[C@H](CO)O[C@@H]2CNC(=O)NC(C)C)CC1,n
COc1cccc(NC(=O)N[C@H]2[C@H](O)[C@@H](N3CCCC3)[C@@H]3OC[C@H]2O3)c1,47%
COc1ccc(S(=O)(=O)Nc2cc(C(C)C)c(O)c(C(C)C)c2)cc1,n
Cc1ccc(NC2=CC(=NS(=O)(=O)c3ccc(F)cc3)c3ccccc3C2=O)cc1,69.0%
O=C(CCCOc1ccccc1)Nc1nnc(C2CCCCC2)s1,n
Cc1cccc(CN(Cc2cccnc2)CC2CCCN(C3CCCCC3)C2)n1 (stereo not drawn),n
O=C(Nc1ccc(O)c(-c2nc3ccccc3o2)c1)c1cccc(Cl)c1Cl,n
O=C1c2ccccc2C(=O)C1C1=Nc2ccccc2NC(c2ccccc2)C1 (stereo not drawn),31.0%!
O=C(CN1C(=O)C(=O)c2ccccc21)Nc1ccc(Br)cc1,n
CN1CCc2c(sc(NC(=O)CS(=O)(=O)c3ccccc3)c2-c2nc3ccccc3s2)C1,n
N#C/C(=C/C=C/c1ccccc1)c1nc(-c2ccc(F)cc2)cs1,40.0%
O=c1n(CCSc2nnnn2-c2ccccc2)nnn1-c1ccccc1,n
COc1cc(-c2nc(C=C3C(C)=Nc4ccccc43)c(O)o2)cc(OC)c1OC,34.0%
Cc1cnc(CN(C)C(=O)CC(=O)Nc2cc(Cl)ccc2C)[nH]1,n
SMILES,ST2 IL33 inh
Cc1c(C(=O)Nc2ccccc2[N+](=O)[O-])csc1-c1ccccc1,35%
O=C(Nc1nnc(SCc2ccccc2F)s1)c1ccc(Cl)cc1Cl,n
COc1ccc2cc3cc(C(=O)Nc4cc(Cl)ccc4OC)oc3nc2c1,n
COCCCNC(=O)c1ccc(CS(=O)(=O)c2c(Cl)cccc2Cl)o1,n
CCOC(=O)C1=C(C)NC2=C(C(=O)CC(c3ccccc3)C2)C1c1ccccc1OC(C)C (stereo not drawn),n
O=C(c1cc(-c2ccc(F)cc2)on1)N1CCCCC1,n
O=C1C(N2CCOCC2)=CC(=NS(=O)(=O)c2ccccc2)c2ccccc21,41%
O=C(NCCC1=CCCCC1)C1CCC(=O)N(CCc2ccccc2)C1 (stereo not drawn),n
c1ccc(OCCCN2CCOCC2)cc1,n
Cc1nn(-c2ccccc2)c2sc(C(=O)Nc3ccccc3Cl)cc12,n
CC(C)c1cc(C(=O)Nc2sc3c(c2C(N)=O)CCCC3)no1,n
Cc1cncc(C(=O)N2CCC(Cn3cc(-c4ccsc4)nn3)CC2)c1,n
COc1cc(-c2cc(=O)c3ccccc3o2)ccc1O,n
CN(C)c1ccc(Nc2c([N+](=O)[O-])cc([N+](=O)[O-])c3cccnc23)cc1,95.0%
O=C(Nc1ccc(N2CCCC2)cc1)c1cc(I)ccc1Cl,51.0%
O=C(CC12CC3CC(CC(C3)C1)C2)NC1CCCCC1,n
Cc1cc(NC(=O)c2cc(-c3ccccc3O)on2)no1,n
CCOC(=O)C1(CC2CC2)CCN(Cc2ccc(SC)cc2)CC1,n
CCOc1cccc(C(=O)Nc2ccc(C)cc2[N+](=O)[O-])c1,n
COc1ccc(S(=O)(=O)N=C2C(C)=CC(=O)C=C2C)cc1,n
Cn1nc(C2CCCN(C(=O)c3ccc[nH]c3=O)C2)n(-c2ccccc2)c1=O (stereo not drawn),n
Cc1cc(N2CCN(C)CC2)nc2ccc(NC(=O)c3ccc([N+](=O)[O-])cc3Cl)cc12,n
CN(C)c1cccc(Oc2nnnn2[C@H]2CO[C@H]3[C@@H]2OC[C@@H]3NC(=S)Nc2ccc(F)cc2)c1,n
O=C(c1cn(C(c2ccccc2)c2ccccc2)nn1)N1CCC(c2ccccc2Cl)C1 (stereo not drawn),n
Cc1ccc(C(=O)N(c2ccc(C)c(C)c2)C2C=CS(=O)(=O)C2)cc1C (stereo not drawn),n
SMILES,ST2 IL33 inh
Fc1ccc(C(Nc2ccccn2)c2c[nH]c3ccccc23)cc1 (stereo not drawn),n
O=[N+]([O-])c1ccc(-n2ccc3ccccc32)cc1,32.0%
O=C(NC1CCC(CC2CCC(NC(=O)c3ccncc3)CC2)CC1)c1ccncc1 (stereo not drawn),n
CN(CCc1ccccc1)[C@@H]1[C@H](O)[C@H](CO)O[C@@H]1CNC(=O)c1ccc(C(F)(F)F)cc1,n
CCOC(=O)c1ccc2[nH]cc(C(=O)c3ccc(C)cc3)c(=O)c2c1,n
Cc1ccccc1C(=O)Nc1cc2cc([N+](=O)[O-])ccc2oc1=O,n
C=CCn1c(SCC(=O)Nc2sc3c(c2C(=O)OCC)CCC3)nc2ccccc2c1=O,n
